In the library only some 12% were active in any assay of this set; here they are far more common.
m-calpain inh – inhibitors of pig calpain II, primary screen, biochemical, fluorogenic peptide substrate, 1536-well. inhibition, % at 16 µM. 220,000 tested, 0.37% active. purified calpain II, 30 min. AID 1236, 2008;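 active means inhibition above about 50%, limit read from the data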
L major viab – Leishmania major promastigote growth inhibition, primary screen. Leishmania major promastigotes, resazurin fluorescence viability. inhibition, % at 10 µM. 200,000 tested, 9% active. AID 1063, 2008; in the data active means inhibition above about 50%;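 further: promastigotes grown with compound for 44 hours at 28 °C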
ROMK mod – ROMK potassium channel modulators, primary screen, cell-based, thallium flux, MLSMR library; 130,000 tested, 2% active; Tet-inducible ROMK, thallium flux fluorescence; actives lie on both sides; B-score at 10 µM; AID 1918, 2009;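 active means signal ratio slope over the read window, or its plate-corrected B-score, at least 3 SD from the plate mean, either direction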;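 further: B-score of the F/F0 ratio slope over 7 to 12 s after thallium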
Target sequence (P48048 whole entry, looked up): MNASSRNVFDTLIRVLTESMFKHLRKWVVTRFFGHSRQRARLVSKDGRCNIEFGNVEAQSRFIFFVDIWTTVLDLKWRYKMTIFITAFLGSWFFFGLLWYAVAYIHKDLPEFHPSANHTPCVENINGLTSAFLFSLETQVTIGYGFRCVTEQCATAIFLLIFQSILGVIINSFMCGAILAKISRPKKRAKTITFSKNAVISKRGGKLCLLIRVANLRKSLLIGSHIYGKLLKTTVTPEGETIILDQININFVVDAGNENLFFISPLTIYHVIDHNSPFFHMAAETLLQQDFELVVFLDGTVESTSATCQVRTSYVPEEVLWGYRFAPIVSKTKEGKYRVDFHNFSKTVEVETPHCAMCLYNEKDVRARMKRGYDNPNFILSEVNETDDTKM
KCC2 mod – KCC2 cotransporter modulators, thallium flux, primary screen, cell-based, HEK293 KCC2, FluoZin-2 fluorescence, MLSMR | KCC2 cells, thallium flux FluoZin-2 fluorescence | Solute carrier family 12 member 5 (Homo sapiens), Q9H2X9 | B-score of Tl+ flux slope (higher = more flux/activation; lower = inhibition) at 10 µM | 190,000 tested, 2.2% active;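 active means thallium flux slope and its plate-corrected score both differing from the plate sample mean at a set confidence after two filtering rounds, in either direction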;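 further: slope of fluorescence scaled to starting intensity during 10 to 20 s after thallium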
WT yeast gro inh – growth inhibition of WT strain, primary screen, mitochondrial fusion inhibitor project, WT and mutant strains, chemical genetic. inhibition, % at 10 µM. 190,000 tested, 2.1% active. mitochondrial fusion phenotypic screen; in the data active means inhibition above about 58%; tested in S. cerevisiae
Each line names hits and unclear results; the compound was inactive in the other large screens.

COc1ccc(CCNC(=O)c2ccc(C)s2)cc1OC	none
CSc1ccc(C#N)cc1NC(=O)c1cccnc1Cl	none
CN(C)CCCNCC(=O)Nc1ccccc1N1CCOCC1	none
CC(C)(C)c1ccc(-c2nc(-c3ccncc3)no2)cc1	WT yeast gro inh 62 (no result: KCC2 mod)
CCn1c(C)c(C)c2cc(C(=O)Nc3cccc(Cl)c3)ccc21	L major viab 62
C=CCN1C(=O)C(C)(C)Nc2ccccc21	none (no result: ROMK mod, KCC2 mod)
CC(=O)Oc1ccc(-c2cccc(C(=O)NCC(=O)O)c2)cc1	none (no result: ROMK mod)
NCCCCCc1nnc(SCc2ccccc2Cl)o1	L major viab 98.8 (no result: ROMK mod, KCC2 mod)
CN(C(=O)COC(=O)c1ccc(=O)n(Cc2ccccc2)n1)c1ccccc1	none
O=[N+]([O-])c1ccc(-c2ccc(/C=N/Nc3nc(N4CCCC4)nc(N4CCCC4)n3)o2)cc1	none
COc1ccc(NS(=O)(=O)c2cccc(Cl)c2)cc1S(=O)(=O)N1CCCCC1	L major viab 59.4 (no result: ROMK mod)
Cc1ccc(OCC(=O)NNc2c3ccccc3nc3ccccc23)cc1	L major viab 97
O=C(C(c1ccccc1)c1ccccc1)N1CCN(CCN2C(=O)c3cccc4cccc(c34)C2=O)CC1	none
O=C1CS/C(=N/N=C/c2ccco2)N1Cc1ccc(F)cc1	none (no result: L major viab, WT yeast gro inh)
CCOC(=O)c1c(C)oc2cc(Br)c(OC)cc12	none (no result: ROMK mod)
COc1ccc(C2C(C#N)=C(N)N(Nc3ccccc3)C3=C2C(=O)CC(C)(C)C3)cc1C (stereo not given)	L major viab 85.7 (no result: ROMK mod)
COP(=O)(OC)c1nc(-c2cccc3ccccc23)oc1N1CCCCC1	none
Cc1ccc(Cl)cc1N1CCN(C(=O)C2(S(=O)(=O)c3ccc(Cl)cc3)CC2)CC1	L major viab 97 (no result: ROMK mod)
O=C(NCc1ccccc1Cl)C1CCCN(S(=O)(=O)c2cccc3nsnc23)C1 (stereo not given)	none
COc1ccc2[nH]c(=O)c(CN(C3CCCCC3)C(c3nnnn3Cc3ccco3)C(C)C)cc2c1 (stereo not given)	L major viab 65
CCN(CC)c1ccc(NC(=O)Nc2ccccc2C(F)(F)F)cc1	WT yeast gro inh 63 (no result: ROMK mod)
CCOC(=O)C(C)/C(C)=N/NC(N)=S (stereo not given)	L major viab 61.4
Cc1ccc([N+](=O)[O-])c(OCCN2C(=O)NC(C)(C)C2=O)c1	none
CC1(CC(=O)N/N=C/c2ccc(OCc3ccc(Cl)cc3Cl)cc2)OCCCO1	WT yeast gro inh 77 (no result: ROMK mod)
CCOc1ccccc1OCCC(=O)Nc1ccc(F)c(Cl)c1	none (no result: KCC2 mod)
CCS(=O)(=O)N1CCN(C2CCC(C)CC2)CC1 (stereo not given)	L major viab 90.3 (no result: ROMK mod)
CCC(C)(C)n1nnnc1C(c1ccc(C)cc1)N1CCN(Cc2ccc3c(c2)OCO3)CC1 (stereo not given)	L major viab 81 (no result: ROMK mod)
Cc1cc(C)c2c(c1)/C(=C/C(=O)c1ccc(Br)s1)C(=O)N2	L major viab 100, WT yeast gro inh 87
COc1ccc(C2=NN(CN3C(=O)C(=O)c4ccccc43)C(c3cccc([N+](=O)[O-])c3)C2)cc1 (stereo not given)	none (no result: L major viab, ROMK mod, WT yeast gro inh)
Cc1ccc2oc(=O)c3cnn(CC(=O)N(CCCN4CCOCC4)Cc4ccco4)c3c2c1	none (no result: ROMK mod)
COc1ccc(/C=C/c2cc(-c3ccc(C)cc3)o[n+]2C)cc1	L major viab 101, WT yeast gro inh 58
Cc1cc2nc(SCC(=O)Nc3ccccc3C(=O)O)[nH]c2cc1C	none
C[C@H](NC(=O)Cn1cncn1)c1ccccc1	none (no result: ROMK mod)
C(=N\NCc1ccccc1)/c1ccc2ncccc2c1	none (no result: L major viab, ROMK mod, WT yeast gro inh)
O=C(CNC(=O)C(c1ccccc1)c1ccccc1)OCc1ccccc1	none
CCOc1cc(C(F)(F)F)cnc1/C(N)=N/O	none (no result: L major viab, ROMK mod, WT yeast gro inh)
CCOC(=O)C1=C(C)Nc2nnnn2C1c1ccc(OC)c(Br)c1 (stereo not given)	L major viab 91 (no result: ROMK mod)
Cc1c(C(=O)Nc2cccc(Cl)c2)oc2ccc(S(=O)(=O)N3CCC4(CC3)OCCO4)cc12	L major viab 51.7
CCCCNC(=S)N(C)/N=C/c1c(F)c(F)c(F)c(F)c1F	WT yeast gro inh 59.8
Cn1nnnc1SCC(=O)N1CCc2ccccc2C1	none
CC(C)(C)c1ccc(CSc2nnc(-c3ccccn3)n2Cc2ccco2)cc1	WT yeast gro inh 64
CCOc1ccccc1CN1C(=O)NC(C)(c2ccccc2)C1=O (stereo not given)	none (no result: ROMK mod, KCC2 mod)
OCCNc1nc(Nc2ccccc2)nc(Nc2ccccc2)n1	none (no result: KCC2 mod)
O=[N+]([O-])c1cc(C(F)(F)F)ccc1NCCNC(=S)Nc1ccc(Cl)cc1	m-calpain inh 51.7, L major viab 100.5 (no result: ROMK mod, KCC2 mod)
